Reference: PubChem BioAssay (Tox21)
Results filed as inconclusive are left out. Active and inactive are the calls of the source. Unless noted, calls come from the whole dose curve; as a rule, active = well fitted curve in the direction sought with a large enough effect in the repeat runs; inconclusive = weak or mixed curves; inactive = no such curve, though single readings can be large; an effect the other way counts as inactive or inconclusive.

Key:
[1] = A CellTox Green Cytotoxicity Assay to monitor cytotoxicity in HEK293 cells - 32 hour (AID 1224881); note: nearly all actives have a fitted effect of over 40% in size
Summary of the method: (§1)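 HEK293 cells premixed with CellTox Green dye were seeded at 600 cells/well and left 5 h at 37 C/5% CO2 before pin transfer of 23 nL compound in DMSO. Fluorescence from dye bound to dead-cell DNA was read during 40 h treatment.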

[2] = A CellTox Green Cytotoxicity Assay to monitor cytotoxicity in HepG2 cells - 0 hour (AID 1224882); note: nearly all actives have a fitted effect of over 35% in size
Summary of the method: (§2)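 HepG2 cells were seeded together with the CellTox Green dye at 600 cells/well, left 5 h at 37 C/5% CO2, then given compounds in DMSO. Fluorescence from dye bound to dead-cell DNA was read repeatedly over 40 h of treatment at 37 C.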

[3] = A CellTox Green Cytotoxicity Assay to monitor cytotoxicity in HepG2 cells - 32 hour (AID 1224883); note: nearly all actives have a fitted effect of over 50% in size
Summary of the method: as §2

[4] = A CellTox Green Cytotoxicity Assay to monitor cytotoxicity in HEK293 cells - 8 hour (AID 1224884); note: nearly all actives have a fitted effect of over 35% in size
Summary of the method: as §1

[5] = qHTS RealTime-Glo MT Cell Viability Assay in HepG2 cells - 16 hour (AID 1224885); note: nearly all actives have a fitted effect of over 50% in size
Summary of the method: (§3)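 Tox21 10K library screened in qHTS format on HepG2 cells carrying RealTime-Glo reagents. Compounds were added after a 5 h preincubation, and the luminescent signal from continuous culture was measured repeatedly during 40 h treatment.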

[6] = qHTS RealTime-Glo MT Cell Viability Assay in HEK293 cells - 8 hour (AID 1224887); note: top concentration of the series differs between compounds; nearly all actives have a fitted effect of over 50% in size
Summary of the method: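 HEK293 cells mixed with RealTime-Glo reagents (NanoLuc plus cell-permeant prosubstrate) at 600 cells/well, preincubated 5 h at 37 C/5% CO2, then given 23 nL compound in DMSO. Nonlytic luminescence from viable cells was read at 0, 8, 16, 24, 32 and 40 h.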

[7] = qHTS RealTime-Glo MT Cell Viability Assay in HepG2 cells - 0 hour (AID 1224889); note: nearly all actives have a fitted effect of over 50% in size
Summary of the method: as §3

[8] = A CellTox Green Cytotoxicity Assay to monitor cytotoxicity in HepG2 cells - 8 hour (AID 1224890); note: nearly all actives have a fitted effect of over 45% in size
Summary of the method: as §2

[9] = qHTS assay to identify small molecule antagonists of the estrogen receptor alpha (ER-alpha) signaling pathway using the BG1 cell line in the presence of 0.1 nM 17-beta-estradiol - cell viability counter screen (AID 1259241); note: nearly all actives have a fitted effect of over 40% in size
Summary of the method: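 VM7Luc4E2 cells (endogenous full-length ER-alpha, 4xERE-luciferase), cultured 5 days in charcoal-stripped serum, exposed to compounds with 0.1 nM 17beta-estradiol (final) for 22 hr at 37C. Viability read in same wells as live-cell protease fluorescence after 30 min.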

[10] = qHTS assay to identify small molecule antagonists of the androgen receptor (AR) signaling pathway using the MDA cell line in the presence of 0.5 nM R1881 - cell viability counter screen (AID 1259242); note: nearly all actives have a fitted effect of over 45% in size
Summary of the method: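 MDA-kb2 cells (human breast carcinoma, stably carrying MMTV-luciferase reporter) were exposed to compounds with 0.5 nM R1881 (final) for 16 hr at 37C, 0% CO2; viability then read as live-cell protease fluorescence (CellTiter-Fluor, 30 min) in the same wells.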

[11] = qHTS assay to identify small molecule HDAC inhibitors (AID 1259364); note: top concentration of the series differs between compounds; nearly all actives have a fitted effect of over 45% in size
Summary of the method: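 Wild-type HCT-116 cells were plated overnight, exposed to compounds for 2 h at 37 °C, then given HDAC-Glo class I/II luminogenic reagent for 30 min at room temperature before luminescence was read.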

[12] = qHTS assay to identify small molecule HDAC inhibitors - cell viability counter screen (AID 1259365)
Summary of the method: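 Wild-type HCT-116 cells, 1,500/well, cultured overnight, then compound-treated 2 h at 37 C. Viability measured as ATP luminescence with CellTiter-Glo after 30 min at room temperature.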

[13] = qHTS assay to identify small molecule agonists of the sonic hedgehog signaling (Shh) pathway - cell viability counter screen (AID 1259366); note: nearly all actives have a fitted effect of over 50% in size
Summary of the method: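 NIH/3T3-derived Gli1-Luc reporter cells, 2,000 per well, received compound after 4 h and were treated about 23 h at 37C. Viability measured in the same wells by CellTiter-Fluor fluorescence after 1 h.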

[14] = qHTS assay to identify small molecule antagonists of the sonic hedgehog signaling (Shh) pathway - cell viability counter screen (AID 1259367); note: nearly all actives have a fitted effect of over 55% in size
Summary of the method: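 Using CellTiter-Fluor, viability of Gli1-Luc reporter 3T3 cells is read by fluorescence in the wells used for the Shh luciferase assay. Treatment lasts 23 hr with conditioned medium, then reagent 1 hr at 37C.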

[15] = qHTS assay to identify small molecule agonists of the sonic hedgehog signaling (Shh) pathway (AID 1259368; calls by dose curve; note: series mostly up to about 92 µM; nearly all actives have a fitted effect of over 15% in size)
Summary of the method: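 NIH/3T3-derived 3T3Gli1-Luc cells carrying a stably integrated Gli1 response element–firefly luciferase reporter were plated, left 4 hr at 37 C, then given compounds in DMSO for 24 hr. Luminescence was read 30 min after adding luciferase reagent.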

[16] = A CellTox Green Cytotoxicity Assay to monitor cytotoxicity in HEK293 cells - 16 hour (AID 1224888); note: nearly all actives have a fitted effect of over 35% in size
Summary of the method: as §1

[17] = qHTS assay to identify small molecule phospholipidosis (PLD) inducers (AID 1259344; active = well fitted curve in the direction sought with a large enough effect; an effect the other way counts as inactive or inconclusive)
Summary of the method: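 Fluorescent phospholipid staining (LipidTOX Red) measured by automated microscopy in fixed HepG2 cells after 24 h treatment; nuclei counterstained with Hoechst 33342; amiodarone as reference inducer.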

[18] = qHTS RealTime-Glo MT Cell Viability Assay in HEK293 cells - 24 hour (AID 1224886)
Summary of the method: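 Luminescence generated by NanoLuc from substrate produced by living HEK293 cells served as the viability signal. Each value reflects the reading at its stated time point during continuous 40 h compound exposure at 37 C.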

[19] = target: Estrogen receptor (Homo sapiens) (UniProt P03372); experiment: qHTS assay to identify small molecule antagonists of the estrogen receptor alpha (ER-alpha) signaling pathway using the BG1 cell line in the presence of 0.1 nM 17-beta-estradiol (AID 1259244); note: nearly all actives have a fitted effect of over 50% in size
Chain of Estrogen receptor (Homo sapiens) (P03372 whole entry, looked up): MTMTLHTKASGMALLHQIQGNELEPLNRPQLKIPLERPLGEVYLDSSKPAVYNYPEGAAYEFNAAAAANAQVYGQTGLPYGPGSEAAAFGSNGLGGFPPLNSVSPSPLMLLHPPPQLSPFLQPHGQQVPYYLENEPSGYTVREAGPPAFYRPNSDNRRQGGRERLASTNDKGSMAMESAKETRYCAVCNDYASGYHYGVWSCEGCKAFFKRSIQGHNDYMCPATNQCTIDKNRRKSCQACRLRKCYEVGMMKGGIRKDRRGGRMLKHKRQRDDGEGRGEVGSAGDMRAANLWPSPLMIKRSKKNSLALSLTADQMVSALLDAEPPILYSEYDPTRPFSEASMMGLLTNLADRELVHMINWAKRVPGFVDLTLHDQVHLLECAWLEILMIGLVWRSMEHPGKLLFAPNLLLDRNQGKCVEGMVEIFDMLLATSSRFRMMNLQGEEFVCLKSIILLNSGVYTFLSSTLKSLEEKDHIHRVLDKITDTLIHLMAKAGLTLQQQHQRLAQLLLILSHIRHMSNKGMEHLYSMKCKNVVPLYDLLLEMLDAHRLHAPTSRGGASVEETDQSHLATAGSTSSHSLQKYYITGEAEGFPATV
Summary of the method: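 VM7Luc4E2 cells (endogenous full-length ER-alpha, stable 4xERE-luciferase) were grown 5 days in phenol red-free medium with charcoal-stripped FBS, then exposed 22 h at 37C to compounds plus 0.1 nM (final) 17beta-estradiol; ONE-Glo luminescence read-out.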

[20] = target: Androgen receptor (Homo sapiens) (UniProt P10275); experiment: qHTS assay to identify small molecule antagonists of the androgen receptor (AR) signaling pathway using the MDA cell line in the presence of 0.5 nM R1881 (AID 1259243); note: nearly all actives have a fitted effect of over 50% in size
Chain of Androgen receptor (Homo sapiens) (P10275 whole entry, looked up): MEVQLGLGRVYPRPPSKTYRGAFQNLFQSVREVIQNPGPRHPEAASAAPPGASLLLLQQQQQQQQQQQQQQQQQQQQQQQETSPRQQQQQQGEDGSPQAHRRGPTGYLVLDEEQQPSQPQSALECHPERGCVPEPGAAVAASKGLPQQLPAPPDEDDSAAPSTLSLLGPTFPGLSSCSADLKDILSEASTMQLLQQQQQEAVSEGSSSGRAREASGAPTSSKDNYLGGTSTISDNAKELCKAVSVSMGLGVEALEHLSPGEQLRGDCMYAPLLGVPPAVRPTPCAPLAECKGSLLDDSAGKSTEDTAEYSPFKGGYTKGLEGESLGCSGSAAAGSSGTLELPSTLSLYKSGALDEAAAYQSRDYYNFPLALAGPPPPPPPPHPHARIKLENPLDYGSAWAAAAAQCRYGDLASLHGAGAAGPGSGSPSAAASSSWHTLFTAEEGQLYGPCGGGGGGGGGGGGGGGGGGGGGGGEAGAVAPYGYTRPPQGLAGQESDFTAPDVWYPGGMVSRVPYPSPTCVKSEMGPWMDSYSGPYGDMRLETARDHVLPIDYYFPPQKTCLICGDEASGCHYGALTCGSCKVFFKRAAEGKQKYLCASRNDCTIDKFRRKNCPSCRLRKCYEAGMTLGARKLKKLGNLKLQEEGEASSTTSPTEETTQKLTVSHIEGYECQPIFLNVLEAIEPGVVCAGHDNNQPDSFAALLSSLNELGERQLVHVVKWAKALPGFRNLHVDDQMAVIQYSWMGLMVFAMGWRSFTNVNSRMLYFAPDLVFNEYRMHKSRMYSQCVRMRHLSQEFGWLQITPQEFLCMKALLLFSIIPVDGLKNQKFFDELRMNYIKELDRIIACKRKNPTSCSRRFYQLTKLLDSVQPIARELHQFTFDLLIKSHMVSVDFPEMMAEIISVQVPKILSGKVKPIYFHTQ
Summary of the method: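 MDA-kb2 human breast carcinoma cells carrying an MMTV-luciferase reporter (AR- and GR-responsive) were plated, rested 5 hr at 37C, dosed with compounds, then stimulated with 0.5 nM R1881 (final) for 16 hr; luminescence was read after ONE-Glo.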
% is set by controls: 0 for no effect and ±100 for the full control effect.

CCCc1ncc(C[n+]2ccccc2C)c(N)n1
inactive: outcome [1] | Potency [2] | Potency [3] | outcome [4] | outcome [5] | Potency [6] | Potency [7] | outcome [8] | outcome [9] | outcome [10] | Potency [11] | outcome [12] | Potency [13] | Potency [14] | outcome [15]

NC(N)=NCCN1CCCCCCC1
inactive: cytotoxicity increase [1] 2.16% [at 0.29 µM] | cytotoxicity [2] -10% [at 0.29 µM] | cytotoxicity increase [3] -12.8% [at 0.29 µM] | cytotoxicity increase [4] 0.959% [at 0.29 µM] | activity change, negative = cytotoxic [5] 1.58% [at 0.29 µM] | activity change, negative = cytotoxicity [6] -0.479% [at 0.29 µM] | activity change [16] 1.24% [at 0.29 µM] | activity change, negative = cytotoxicity [7] 0.442% [at 0.29 µM] | cytotoxicity increase [8] -11.3% [at 0.29 µM] | activity change, negative = cytotoxicity [9] -0.721% [at 0.349 µM] | viability change, negative = cytotoxic [10] 1.84% [at 0.349 µM] | outcome [17] | activity change, negative = inhibition [11] -1.37% [at 0.349 µM] | activity change, negative = cytotoxicity [12] -1.69% [at 0.349 µM] | viability change, negative = cytotoxic [13] -1.53% [at 0.349 µM] | viability change, negative = cytotoxic [14] 3.04% [at 0.349 µM] | activity change [15] -0.0353% [at 0.349 µM]

CN(C)CCCN(C)CCCN(C)C
inactive: outcome [1] | Potency [2] | outcome [4] | outcome [5] | Potency [18] | Potency [6] | outcome [16] | Potency [7] | outcome [8] | outcome [9] | outcome [10] | outcome [19] | Potency [11] | outcome [12] | Potency [13] | Potency [14] | outcome [15]

CC(C)COC(=O)c1ccc(N)cc1
inactive: outcome [1] | Potency [2] | Potency [3] | outcome [4] | outcome [5] | Potency [6] | outcome [16] | Potency [7] | outcome [8] | outcome [9] | outcome [10] | outcome [19] | outcome [12] | Potency [13] | Potency [14] | outcome [15]

c1ccc2sc(SN3CCOCC3)nc2c1
inactive: outcome [1] | Potency [2] | Potency [3] | outcome [4] | outcome [5] | Potency [6] | outcome [16] | Potency [7] | outcome [8] | outcome [9] | outcome [10] | outcome [12] | Potency [13] | outcome [15]

COc1cc(C(=O)OC(COCCC(C)C)CN2CCOCC2)cc(OC)c1OC (centres undefined)
inactive: outcome [1] | Potency [2] | Potency [3] | outcome [4] | outcome [5] | Potency [6] | outcome [16] | Potency [7] | outcome [8] | outcome [9] | outcome [10] | outcome [19] | Potency [11] | outcome [12] | Potency [13] | Potency [14] | outcome [15]

CC(=O)N1C[C@H](O)C[C@H]1C(=O)O
inactive: outcome [1] | Potency [2] | outcome [4] | outcome [5] | Potency [18] | Potency [6] | outcome [16] | Potency [7] | outcome [8] | outcome [9] | outcome [10] | Potency [20] | outcome [19] | Potency [11] | outcome [12] | Potency [13] | Potency [14]

Cc1cc(C)c(N=Nc2c(O)c(S(=O)(=O)O)cc3cc(S(=O)(=O)O)ccc23)cc1C
inactive: cytotoxicity increase [1] 10.2% [at 6.97 µM] | cytotoxicity [2] 2.93% [at 6.97 µM] | cytotoxicity increase [3] -2.71% [at 6.97 µM] | cytotoxicity increase [4] 0% [at 6.97 µM] | activity change, negative = cytotoxic [5] 0.476% [at 6.97 µM] | activity change [16] 15.4% [at 6.97 µM] | activity change, negative = cytotoxicity [7] 4.39% [at 6.97 µM] | cytotoxicity increase [8] 3.92% [at 6.97 µM] | activity change, negative = cytotoxicity [9] -12.4% [at 8.39 µM] | viability change, negative = cytotoxic [10] -3.59% [at 8.39 µM] | activity change, negative = inhibition [19] -1.05% [at 8.39 µM] | activity change, negative = inhibition [11] -2.59% [at 8.39 µM] | activity change, negative = cytotoxicity [12] -2.91% [at 8.39 µM] | viability change, negative = cytotoxic [13] -2.37% [at 8.39 µM] | viability change, negative = cytotoxic [14] -9.99% [at 8.39 µM] | activity change [15] -1.73% [at 8.39 µM]
